Measured values published in PubChem BioAssay AID1494158 (National Center for Advancing Translational Sciences (NCATS), 2020).
Records with an inconclusive call do not appear. Activity calls are given as the source filed them. The call rests on the fitted dose curve.

Assay: VSV-G qHTS counterscreen for inhibitors of SARS-S pseudo-typed particle cell entry
Settings: VSV-G pseudotyped particle entry counterscreen, luciferase; series mostly up to 57.1 µM

Compound	Potency
C=C(C)[C@H]1Cc2c(ccc3c2O[C@@H]2COc4cc(OC)c(OC)cc4[C@@H]2C3=O)O1	0.0383 µM (active)
CCn1cc(C(=O)O)c(=O)c2cc(F)c(N3CCNC(C)C3)c(F)c21 (stereo not given)	inactive
CN1CC[C@H](CN2c3ccccc3Sc3ccccc32)C1	inactive
O=C1CCc2ccc(OCCCCN3CCN(c4cccc(Cl)c4Cl)CC3)cc2N1	19.2 µM (active)
CCCN1C[C@H](C)[C@@H](O)[C@](C)(O)[C@@H](CC)OC(=O)[C@H](C)[C@@H](O[C@H]2C[C@@](C)(OC)[C@@H](O)[C@H](C)O2)C(C)[C@@H](O[C@@H]2O[C@H](C)C[C@H](N(C)C)[C@H]2O)[C@](C)(O)C[C@H]1C (stereo not given in full)	inactive
CO[C@@]12[C@H](COC(N)=O)C3=C(C(=O)C(C)=C(N)C3=O)N1C[C@@H]1N[C@@H]12	3.41 µM (active)
O=C1c2c(O)ccc(O)c2C(=O)c2c(NCCNCCO)ccc(NCCNCCO)c21	0.171 µM (active)
CCCCN=C(N)N=C(N)N	inactive
CN(C)CCOC(c1ccccc1)c1ccc(Br)cc1 (stereo not given)	inactive
O=C(Nc1ccc([N+](=O)[O-])cc1Cl)c1cc(Cl)ccc1O	0.482 µM (active)
Cc1cn([C@H]2C[C@H](N=[N+]=[N-])[C@@H](CO)O2)c(=O)[nH]c1=O	3.41 µM (active)
COC(=O)C[C@](O)(CCCC(C)(C)O)C(=O)O[C@@H]1C(OC)=C[C@]23CCCN2CCc2cc4c(cc2[C@H]13)OCO4	1.36 µM (active)
CC[C@@]1(O)C(=O)OCc2c1cc1n(c2=O)Cc2cc3c([N+](=O)[O-])cccc3nc2-1	0.124 µM (active)
CC[C@@]1(O)C(=O)OCc2c1cc1n(c2=O)Cc2cc3c(CN(C)C)c(O)ccc3nc2-1	0.383 µM (active)
Nc1nc(Cl)nc2c1ncn2C1CC(O)C(CO)O1 (stereo not given)	5.41 µM (active)
CC(=O)[C@]1(O)Cc2c(O)c3c(c(O)c2[C@@H](O[C@H]2C[C@H](N)[C@H](O)[C@H](C)O2)C1)C(=O)c1ccccc1C3=O	4.82 µM (active)
N/C(=N\N=C\c1ccc(Cl)cc1)N/N=C/c1ccc(Cl)cc1	24.1 µM (active)
C/C=C(/C)C(=O)O[C@H]1C(C)=CC23C(=O)C(C=C(CO)[C@@H](O)[C@]12O)[C@H]1[C@@H](C[C@H]3C)C1(C)C (stereo not given in full)	0.215 µM (active)
N=C(N)c1ccc(OCCCCCOc2ccc(C(=N)N)cc2)cc1	21.5 µM (active)
COc1cc2c(cc1Cc1cccc(Cl)c1F)c(=O)c(C(=O)O)cn2[C@H](CO)C(C)C	0.215 µM (active)
COc1cccc2c1C(=O)c1c(O)c3c(c(O)c1C2=O)C[C@@](O)(C(=O)CO)C[C@@H]3O[C@H]1C[C@H](N)[C@H](OC2CCCCO2)[C@H](C)O1 (stereo not given in full)	9.61 µM (active)
COc1cccc2c1C(=O)c1c(O)c3c(c(O)c1C2=O)C[C@@](O)(C(=O)CO)C[C@@H]3O[C@H]1C[C@H](N)[C@@H](O)[C@H](C)O1	4.82 µM (active)
CC(C)(C)C(=O)OCOP(=O)(COCCn1cnc2c(N)ncnc21)OCOC(=O)C(C)(C)C	0.0681 µM (active)
C=CC1(C)CC(=O)C2(O)C(C)(O1)C(OC(C)=O)C(OC(=O)CCN(C)C)C1C(C)(C)CCC(O)C12C (stereo not given)	inactive
COC(=O)C1=C(C)NC(C)=C(C(=O)OCC(C)C)C1c1ccccc1[N+](=O)[O-] (stereo not given)	24.1 µM (active)
